# This is part of a sample that, as a whole, favours compounds with a hit. Of some 83,000 tested, about 20% had one in any assay.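 Results are percent growth after 48 hours of single-concentration exposure. 100 means growth as in untreated cells, lower positive values show inhibition; negative values down to -100 show cell death.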 Values without a mark were called inactive. Activity calls are given as the source filed them. Rule for the calls: active = growth percent below 10; inactive = the rest.
# Legend:
# Assay in all cases: NCI-60 one-dose screen, 48 h (100 = growth as untreated, 0 = no growth, -100 = all killed)
# Details in all cases: 10 µM unless noted
# NCI-H23 lung = test system: NCI-H23 lung
# NCI-H226 lung = test system: NCI-H226 lung
# HOP-62 NSCLC = test system: HOP-62 NSCLC
# NCI-H460 lung = test system: NCI-H460 lung
# HOP-92 NSCLC = test system: HOP-92 NSCLC
# NCI-H522 lung = test system: NCI-H522 lung
# A549/ATCC NSCLC = test system: A549/ATCC NSCLC
# 786-0 renal = test system: 786-0 renal
# COLO 205 colon = test system: COLO 205 colon
SMILES,growth (NCI-H23 lung),growth (NCI-H226 lung),growth (HOP-62 NSCLC),growth (NCI-H460 lung),growth (HOP-92 NSCLC),growth (NCI-H522 lung),growth (A549/ATCC NSCLC),growth (786-0 renal),growth (COLO 205 colon)
C=CCn1c(SCC(=O)Nc2cccc(C(=O)/C=C/c3cccc([N+](=O)[O-])c3)c2)nc2ccccc2c1=O,89.3%,83.6%,108%,93.4%,82.1%,89.3%,94.1%,94.8%,117%
CC(C)c1nn(-c2ccccc2)c(N2CCCCC2)c1/C=N/NC(N)=S,90.9%,88.2%,101%,96.5%,64.6%,,79.2%,101%,
COc1ccc(-c2cc(-c3ccc(Cl)cc3)nc3nc(N)nn23)cc1,108%,99.6%,107%,,102%,93.9%,93.8%,87.7%,105%
Cc1ccc(Cc2cnc(NC(=O)/C(C#N)=C/c3ccc(-c4ccc(Cl)cc4)o3)s2)cc1,91.3%,117%,101%,83.8%,66.9%,96.9%,103%,99.9%,
C#C[C@]1(O)CC[C@H]2[C@@H]3CC=C4c5sc(Nc6cc(OC)ccc6OC)nc5CC[C@]4(C)[C@H]3CC[C@@]21C,33.9%,60.4%,41.2%,26.6%,51.4%,63.8%,38%,-2.79% (active),18.5%
COc1cc(/C=N/n2cnc3oc(-c4ccccc4)cc3c2=N)cc(CN2CCN(C)CC2)c1O,104%,87.3%,88.1%,108%,74.9%,96.9%,94.3%,62.5%,80.9%
Cc1ccc(NC(=O)N[C@@H](Cc2cc(F)cc(F)c2)C(=O)NC2C(=O)N3CCC[C@H]3C(=O)N3CCCC[C@H]3C(=O)N[C@@H](C)C(=O)N3C[C@H](C)C[C@H]3C(=O)O[C@H]2C)c(F)c1 (stereo partly specified),35.2%,1.32% (active),33.8%,15.3%,4.3% (active),19.7%,26.1%,40.7%,-33.3% (active)
CCCCCCNC(=O)Oc1ccc(/C(=C(/C)c2ccccc2)c2ccc(OCCN(C)C)cc2)cc1,65.3%,89.6%,86.1%,18.3%,44.5%,68.8%,73.4%,57.4%,6.56% (active)
Cc1cc(-c2ccc3nc(N)sc3c2)nc2ccc3[nH]ncc3c12,39.4%,53%,31.6%,14%,36.2%,6.95% (active),45.4%,64.8%,12.5%
C/C(=N\NC(=O)CSc1nc2sc3c(c2c(=O)n1-c1ccccc1)CCC(C)C3)c1ccc(Cl)cc1 (stereo unspecified),28.2%,-1.29% (active),34.5%,4.18% (active),-1.5% (active),22.2%,42.5%,7.93% (active),26.5%
